Source: PubChem BioAssay (NCI)
The panel holds about 83,000 compounds, 20% with a hit somewhere; the sample as a whole holds those more often.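 96-well plates, one dose, 48 hours. Percent growth reported; active if below 10.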 The source made the active and inactive calls.

These molecules were tested on MCF7 breast (assay: NCI-60 one-dose screen, 48 h (100 = growth as untreated, 0 = no growth, -100 = all killed)). Settings: 10 µM unless noted.
In the case of `CC1(C)CC[C@]2(C(=O)O)CC[C@]3(C)C(=CCC4[C@@]5(C)C[C@@H](O)[C@@H]6OC(c7cccc(Br)c7)OC[C@@]6(C)C5CC[C@]43C)C2C1` (stereo partly drawn), the growth is reported as 18.6% (inactive).
`CCOC(=O)/C=C/c1cccc2c1C(=O)NC(C)(c1cc3cc(Br)ccc3oc1=O)N2` (stereo not drawn) was tested, and the growth was 35.3% (inactive).
With `COc1cc(OC)c2c3nc4cc(C)c(C)cc4nc3n(CCN(C)C)c2c1` the growth was -17.2% (active).
For `COc1ccc(N2N=C(c3ccc4c(c3)OCO4)CC2c2cccc(NC(=O)CCCNS(=O)(=O)c3ccc(F)cc3)c2)cc1` (stereo not drawn), the growth was 42.2% (inactive).
`Cc1ccc(NC(=O)CN2CCN(c3ncnc4c3cnn4-c3ccccc3)CC2)cc1` was tested, and the growth was 74.2% (inactive).
In the case of `CN(C)CCn1c2ccccc2c2nc3cc4ccccc4cc3nc21`, the growth is reported as -9.03% (active).
For `Cc1ccc(C2CC(c3ccc(S(=O)(=O)NCCNc4nc(Nc5ccc(F)cc5)nc(N(C)C)n4)cc3)=Nc3c(N)nc(N)nc3N2)cc1` (stereo not drawn), the growth was 18.7% (inactive).
`O=c1onc(-c2cc3ccccc3nc2Cl)n1-c1cccc2ccccc12` was tested, and the growth was 21.4% (inactive).
With `CCCS(=O)(=O)N1CCCC(C(=O)Nc2nc3ccc(NC(=O)c4ccc(F)c(OC)c4F)cc3s2)C1` (stereo not drawn) the growth was 13.1% (inactive).
For `CN(C)c1nc(NCCNS(=O)(=O)c2ccc(C(=O)/C=C/c3ccc(F)cc3)cc2)nc(Nc2ccc(F)cc2)n1`, the growth was -82.8% (active).
In the case of `O=C(CCN1C(=O)/C(=C/c2ccc(F)cc2)SC1=S)N1CCOCC1`, the growth is reported as 48.1% (inactive).
For `O=c1[nH]c2ccccc2cc1CSc1nccc(-c2ccc3ccccc3c2)n1`, the growth was 47% (inactive).
`CC(=O)Nc1ccc(-n2cnc3ccc(-c4ccc(O)cc4)cc32)cc1` was tested, and the growth was 10.6% (inactive).
For `CC(C)Sc1nc(NCCc2c[nH]c3ccccc23)c(C#N)c(-c2ccc(F)cc2)n1`, the growth was 4.29% (active).
With `CC(=O)c1c(N)c(C#N)cn1-c1ccc(Cl)cc1Cl` the growth was 100% (inactive).
With `C#CCOc1ccc(/C=N/Nc2nc(-c3ccc(Cl)cc3)cs2)cc1OC` the growth was 21.8% (inactive).
With `C/C(=N\N=C1/C(=O)Nc2ccc(Cl)cc21)c1ccc2c(c1)Nc1ccccc1S2` the growth was -9.38% (active).
With `CC12CC[C@@H]3[C@]4(C)COC(c5c(F)cccc5F)O[C@@H]4CC[C@@]3(C)[C@@H]1CC(C1=CCOC1=O)O2` (stereo partly drawn) the growth was 58.4% (inactive).
With `NC(=S)Nc1cccc(NC(N)=S)c1` the growth was 91.7% (inactive).
In the case of `Cc1ccc([C@H]2C(C(=O)c3ccc(Cl)cc3)C3(N[C@@H]2c2ccccc2)C(=O)Nc2ccc(Br)cc23)cc1` (stereo partly drawn), the growth is reported as 21.2% (inactive).
`CC(=O)OC[C@@]1(C)C2CC[C@]3(C)C(CC=C4C5CC(C)(C)CC[C@]5(C(=O)Nc5cccc(C)c5)CC[C@]43C)[C@@]2(C)C[C@@H](OC(C)=O)[C@@H]1OC(C)=O` (stereo partly drawn) was tested, and the growth was 24.9% (inactive).
For `CCCSc1nc(NCCc2c[nH]c3ccccc23)c(C#N)c(-c2ccc(F)cc2)n1`, the growth was 35.3% (inactive).
For `Clc1ccc(-c2ccc(OCCCN3CCN(c4ccncc4)CC3)cc2)cc1`, the growth was -1.15% (active).
In the case of `COc1ccc(C2(SCCNCc3cc(N(C)C)ccn3)c3ccccc3C=Cc3ccccc32)cc1`, the growth is reported as -5.08% (active).
For `COc1ccc(C2=NN(C(C)=O)C(c3ccc(OCc4ccc(Cl)cc4)c(OC)c3)C2)cc1OC` (stereo not drawn), the growth was 20.1% (inactive).
For `CCN(CC)c1ccc(/C=N/Nc2nc(-c3ccc(C)cc3)cs2)c(O)c1`, the growth was 67.8% (inactive).
In the case of `COc1ccc2[nH]cc(-c3nnc(N)nc3-c3cn(C)c4ncc(Br)cc34)c2c1`, the growth is reported as 68.7% (inactive).
For `N/C(=N\c1nc2ccccc2s1)NC(=O)Nc1ccc(Cl)cc1Cl`, the growth was -4.93% (active).
In the case of `O=C(COc1ccc(NC(=O)Nc2ccc(Cl)c(Cl)c2)cc1)N=Nc1c(O)[nH]c2ccc(Cl)cc12`, the growth is reported as 3.54% (active).
`CC(=O)Nc1ccc(-n2cnc3cc(-c4ccc(O)cc4)ccc32)cc1C(F)(F)F` was tested, and the growth was 18.4% (inactive).
With `COc1ccc2c(c1)C(=N/N=C(\C)c1ccc(OC)c(S(N)(=O)=O)c1)C(=O)N2` the growth was 90.3% (inactive).
`Cc1ccc2c(c1)nc(-c1ccccc1)n2CC(=O)N=Nc1c(O)[nH]c2ccc(Br)cc12` was tested, and the growth was -69.7% (active).
With `C=CC(=O)Nc1ccc(C)c(Oc2ccc(Cl)cc2)c1` the growth was 36.8% (inactive).
`COc1cc2oc(-c3cccc(C(=O)Nc4cccc([N+](=O)[O-])c4)c3)cc(=O)c2c(OC)c1OC` was tested, and the growth was 25.1% (inactive).
For `COc1ccc2oc3c4[nH]c5ccccc5c4c4c(c3c2c1)C(=O)N(C(=O)OC(C)(C)C)C4=O`, the growth was -25.9% (active).
`CC(=O)OC[C@@]1(C)C2CC[C@]3(C)C(CC=C4C5CC(C)(C)CC[C@]5(C(=O)Nc5ccc(F)cc5)CC[C@]43C)[C@@]2(C)C[C@@H](OC(C)=O)[C@@H]1OC(C)=O` (stereo partly drawn) was tested, and the growth was 27.3% (inactive).
With `CC1(C)CC[C@]2(C(=O)O)CC[C@]3(C)C(=CCC4[C@@]5(C)C[C@@H](O)[C@@H]6OC(c7ccccc7Br)OC[C@@]6(C)C5CC[C@]43C)C2C1` (stereo partly drawn) the growth was 7.28% (active).
`Nc1nc(C(F)(F)F)cs1` was tested, and the growth was 93.2% (inactive).
